From PubChem BioAssay
This is a sample that favours compounds with a hit; in the whole collection about 3% have one here.
MITF TRPM1 HTS – activators of MITF-driven TRPM1 promoter activity in SK-MEL-5 cells. SK-MEL-5 TRPM1-promoter luciferase, 24 h; % of positive control, neutral wells = 0. activation, % at 12.5 µM. hit rate 0.75% among 300,000. AID 588334;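 active = mean activation of at least 80% with every replicate also reaching 80%; inconclusive = mean reaches 80% but some replicate falls short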;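 also: 0% = neutral control wells and 100% = parthenolide positive control wells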
PfHsp90 set2 – reduces growth (ATP signal) of yeast expressing P. falciparum Hsp90; S. cerevisiae expressing PfHsp90, BacTiter-Glo ATP, 48 h; yeast lacking PDR1 and PDR3 efflux regulators; inhibition, % at 9.4 µM; hit rate 0.32% among 310,000; AID 504621;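 active = every replicate shows inhibition above about 80%, whatever the replicate mean, limit read from the data; inconclusive = mean inhibition reaches the set limit but some replicate falls short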;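 also: 0% = DMSO neutral controls and 100% = 20 µM radicicol positive controls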
N-glyco inh – blocks N-linked glycosylation in D54 reporter cells; hit rate 0.23% among 360,000; AID 588692; D54 ERlucT glycosylation luciferase reporter, 24 h; percent of 100 nM tunicamycin response; reporter increase, % at 12.5 µM;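 active = mean luciferase reporter signal, scaled so untreated is 0 and the glycosylation-blocking control 100, at or above a set limit in every replicate; inconclusive = mean reaches the limit but not every replicate does; inactive = mean below the limit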;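 also: luciferase carries N-glycosylation sites so blocking glycosylation raises the light; 0% = median of neutral control wells and 100% = median of 100 nM tunicamycin wells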
esBAF inh – inhibitors of esBAF chromatin remodeling in mouse ES cells. Bmi1-luciferase knock-in reporter, 24 h; 100% = twice the neutral-well signal. reporter increase, % at 12.5 µM. hit rate 2% among 350,000. AID 602393; in the data active = activation above about 40%; inconclusive = no clear call, values can overlap the other calls;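 also: 0% = median of the plate's neutral control wells and 100% = double that signal; a rise in the Bmi1 reporter signal indicates esBAF inhibition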
Wnt bcat act – Wnt/beta-catenin pathway activation | AID 743398 | Wnt/beta-catenin reporter cell assay, activator, plate reader | hit rate 1.2% among 300,000 | activation, % at 9.35 µM; in the data active = activation above about 30%, passing the limit was not always enough; inconclusive = no clear call, values can overlap the other calls;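 also: 0% = neutral control wells and 100% = positive control wells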
Vif inh – inhibitors of HIV Vif; HEK293T cells, Vif self-association by quenched fluorescence, imaging, 24 h; hit rate 0.35% among 340,000; inhibition, % at 7.49 µM; in the data active = inhibition above about 50%, passing the limit was not always enough; inconclusive = no clear call, values can overlap the other calls; inactive = below about 31%
Numbers without * were called inactive; ? = inconclusive; . = not tested or not shown.

SMILES | MITF TRPM1 HTS | PfHsp90 set2 | N-glyco inh | esBAF inh | Wnt bcat act | Vif inh
CNc1nc(-c2ccc([N+](=O)[O-])cc2)cs1 | 90* | -22 | -1 | 45* | 19 | -8
O=[N+]([O-])c1ccc(O)c(C2CCCCC2)c1 | -3 | 108* | -2 | -6 | -1 | -8
O=C(Nc1nc(-c2ccccn2)cs1)C1CC1 | 47 | -10 | 1 | 46* | 10 | -1
CCN(CC)C(=O)CSc1nc2ccc(NC(=O)CSc3nccn3C)cc2s1 | 25 | 1 | -4 | 78* | 5 | 0
NC(=O)C1=C(N=C2CCCCC2)CCCC1 | 0 | -2 | -1 | -8 | -4 | 65*
Cc1ccc(Nc2nc(CSc3n[nH]c(N)n3)cs2)cc1 | 93* | 16 | -10 | -50 | 43* | -1
CS(=O)(=O)c1nc(S(=O)(=O)c2ccc(Cl)cc2)c(N2CCC(C(N)=O)CC2)s1 | -1 | 21 | -2 | 29 | -2 | 3
COc1ccc(C)cc1NC(=O)CNC(=O)c1sc2ccccc2c1Cl | -13 | -2 | 0 | -4 | -1 | 3
Cc1cc(C(=O)OCc2nc3ccccc3s2)c(C)o1 | 69 | -12 | -1 | 72* | . | ?
Cc1ccc(C(C)C)c(OCC(=O)N/N=C/c2ccc(S(=O)(=O)O)o2)c1 | . | -16 | 0 | -8 | 9 | 1
Cc1ccc(-c2nc(C#N)c(NCCc3ccccn3)o2)cc1 | 67 | 4 | -2 | 52* | . | -12
NC(=O)/C(=C\c1ccco1)NC(=O)c1ccc(Br)o1 | 8 | 15 | 0 | -2 | -1 | 4
O=C(CN1CCN(Cc2cccc(F)c2)CC1)NCc1ccccc1 | . | 5 | 0 | -9 | 0 | -5
Cc1ccc(S(=O)(=O)N/N=C/c2ccc3nccnc3c2)cc1 | -5 | 12 | 2 | 5 | 6 | -4
O=C(O)c1ccc(-c2nc3ccccc3[nH]2)cc1 | -16 | 10 | 3 | . | -1 | -4
CC(=O)Nc1cccc(NC(=O)c2ccc(Br)cc2)c1 | 20 | -9 | 3 | 42* | 3 | -14
COc1ccccc1NC(=O)c1nnn(Cc2ccccc2)c1NC(=O)C(F)(F)F | . | . | 7 | -4 | 2 | 6
Cc1ccc(NC(=O)CCCc2ccccc2)nc1 | ? | . | 0 | ? | 0 | 17
CCOC(=O)C1=C(Cc2ccc(Cl)cc2)C(=O)c2ccccc2C1=O | -19 | 105* | 19 | 0 | . | -4
O=C(/C=C\c1ccco1)NC(=S)Nc1ccccc1O | 88* | -65 | 0 | . | 16 | -5
C=CCSc1nnc(CC(OC)OC)n1-c1ccccc1 | -3 | 21 | 1 | . | . | -3
S=c1[nH]nc(CNc2ccc(Cl)cc2)n1Cc1ccccc1 | -4 | -1 | 1 | . | -2 | -1
O=C1/C(=C\c2cccnc2)CCc2ccccc21 | 16 | 17 | 2 | 5 | -3 | -4
CCc1cccc(CC)c1NC(=O)C(CC)Sc1nc2ccsc2c(=O)n1CCC(=O)O (stereo not drawn) | . | . | 0 | 6 | 4 | 2
O=C(NCC1CCCO1)C1CCCN1C(=O)Nc1ccccc1[N+](=O)[O-] (stereo not drawn) | -6 | 9 | 1 | 0 | 0 | -30
SMILES | MITF TRPM1 HTS | PfHsp90 set2 | N-glyco inh | esBAF inh | Wnt bcat act | Vif inh
COc1ccc(OCCCC(=O)Nc2ncn[nH]2)cc1 | -3 | -4 | 1 | . | -7 | 51*
O=C(Cc1sc(-c2ccccc2)nc1-c1ccccc1)Nc1ccccc1 | 9 | 9 | -8 | -6 | . | -1
C#CCOCCOCCOCCNc1nc(N2CCN(C(=O)CCCCCCCCCCNC(=O)[C@H]([C@@H](C)CC)n3cc(CCCCCN)nn3)CC2)nc(N2CCN(C(=O)CCCCCCCCCCNC(=O)[C@H](CO)n3cc(CCCCCN)nn3)CC2)n1 | -81 | 26 | -20 | -9 | . | 96*
c1coc(C2Nc3ccccc3-c3nc4ccccc4n32)c1 (stereo not drawn) | 63 | -4 | -1 | 46* | 20 | -7
CC(=O)CSc1nc2cc3c(cc2cc1C#N)OCCO3 | -23 | -11 | -17 | . | 11 | 0
Cc1cccc2c(N=Nc3ccccc3)c(O)[nH]c12 | 65 | -23 | -2 | . | 45* | -2
CC(=O)c1ccc2cccc3c2c1N=CN3C | -6 | 6 | 5 | -2 | . | 67*
COCCn1c(SCc2cc(=O)n3ccsc3n2)nnc1-c1ccncc1 | 3 | . | -1 | . | 0 | 5
COc1cccc(NC(=O)c2cccc(C(=O)Nc3cccc(OC)c3)c2)c1 | . | -5 | 2 | -1 | 0 | 0
C[C@@H]1CN([C@H](C)CO)C(=O)c2cc(C3=CCCC3)cnc2O[C@H]1CN(C)C(=O)NC1CCCC1 | . | . | . | -2 | . | .
O=C(CSc1nnc(-c2cccc(Cl)c2)o1)Nc1ccc2c(c1)OCCO2 | 88* | . | -4 | 32 | -2 | -4
Cn1c(/C(C#N)=C(\O)c2cc(Cl)sc2Cl)nc2ccccc21 | -17 | 2 | 2 | 10 | -1 | -21
O=C(CSc1ccc(-c2ccco2)nn1)Nc1ccccc1 | -1 | . | 1 | . | -1 | -6
COc1ccccc1CNC(=O)C[C@@H]1CC[C@@H]2[C@H](COC[C@@H](O)CN2C(=O)Nc2ccc(C(F)(F)F)cc2)O1 | . | . | . | 2 | . | .
CC(=NC1CCCCC1)c1ccc(O)cc1O | . | . | 1 | 14 | 0 | -1
COC(=O)c1ccccc1NC(=O)c1c(O)c2c([nH]c1=O)CCCC2 | 4 | 0 | 3 | 0 | 4 | 4
COC1=C/C(=C/c2c(O)c(C#N)c3ccccn23)C=CC1=O | 0 | 29 | 3 | 55* | 34* | ?
Cc1cc(C)n(-c2ccc(C(=O)OCc3nnc(-c4ccccc4)o3)cc2)n1 | 14 | 15 | 1 | 46* | . | 0
Oc1ccc(/C=C/c2cc(O)cc(O)c2)cc1 | 104* | 14 | -13 | -3 | 0 | -2
c1ccc2nc(SCc3cn4ccccc4n3)cnc2c1 | 57 | 4 | 1 | . | 38* | 2
C[C@@H]1CN([C@@H](C)CO)C(=O)c2c(c3ccccc3n2C)-c2ccccc2CO[C@@H]1CN(C)C(=O)[C@@H](Cc1ccccc1)N(C)C | . | . | . | -1 | . | .
CC(Cc1ccco1)NC(=O)c1ccc(C(F)(F)F)cc1 (stereo not drawn) | 128* | -42 | -6 | 16 | 18 | -12
COc1ccc(Nc2nc(OC)nc(OC)n2)cc1 | 17 | 1 | 2 | 12 | 3 | -3
COc1ccc2c(C)nc(Nc3nc(-c4ccccc4)cc(=O)[nH]3)nc2c1 | -70 | 17 | 94* | -62 | -17 | -13
Cc1cccc(-n2ncc3c(N(C)Cc4ccccc4)ncnc32)c1 | 79 | 14 | -3 | 53* | ? | -3
N#CCSc1nnc(-c2sc3ccccc3c2Cl)o1 | -9 | -6 | 5 | . | . | 4
